Data published in PubChem BioAssay AID1650 (Southern Research Specialized Biocontainment Screening …, 2009).
Entries with a potency or affinity are not part of this list. The source made the active and inactive calls. The rule behind the calls is not given here.

Test: mammalian cell viability reduction – secondary assay, cytotoxicity control for West Nile virus antiviral project, dose response (AID 1650)

Row | SMILES | outcome
1 | CCCN(CC(=O)Nc1cccc(Br)c1)CC(=O)Nc1ccc(F)c(F)c1F | inactive
2 | Cn1c(CCN2CCCCC2)nc2cc(NC(=O)COc3ccc([N+](=O)[O-])cc3)ccc21 | inactive
3 | CN(C)CC(O)COc1ccc(C(C)(C)c2ccc(OCC(O)CN(C)C)cc2)cc1 (configuration not stated) | inactive
4 | CN1C(=O)/C(=C\C(=O)c2cccs2)c2ccccc21 | inactive
5 | CCCCc1nc2ccccc2c(N)c1CCC (tested in a mixture with another compound) | inactive
6 | COc1ccc(Cl)cc1NC(=O)c1nnn(CC(=O)Nc2cc(C)cc(C)c2)c1N | inactive
7 | CC(CN1CCCC1)C(=O)NN (configuration not stated) | inactive
8 | CN1CCN(CCCN2c3ccccc3Sc3ccc(C(F)(F)F)cc32)CC1 | inactive
9 | CN1CCN(Cc2nc3ccccc3c(=O)n2Cc2nc(-c3ccccc3F)cs2)CC1 | inactive
10 | CCc1ccc(C(=O)Cn2ncc(Cl)c(Cl)c2=O)cc1 | inactive
11 | CCC(C)NC(=O)/C(=C/c1ccco1)c1ccccc1 (configuration not stated) | inactive
12 | COc1cc(C(=O)N/C(=C/c2ccc(F)cc2)C(=O)NC(C(=O)O)c2ccccc2)cc(OC)c1OC (configuration not stated) | inactive
13 | CSc1cccc(NC(=S)N(CCCN2CCCC2)Cc2cccn2Cc2ccc(Cl)cc2)c1 | inactive
14 | COc1ccc2[nH]c3nc(SCc4nnc(-c5ccc(C)cc5)o4)nnc3c2c1 | inactive
15 | COCCn1c(SCC(=O)Nc2nnc(C)s2)nnc1-c1ccncc1 | inactive
16 | CN(Cc1ccccc1)c1nc(N)c([N+](=O)[O-])c(Nc2cccc(F)c2)n1 | inactive
17 | Brc1ccc2c(c1)CN1CCCC1=N2 | inactive
18 | O=C(Nc1cccc(-c2cccc(Cl)c2)c1)C1CCN(CC2CCOC2)CC1 (configuration not stated) | inactive
19 | CC(NC(=O)/C=C/c1cnc2ccccc2n1)C12CC3CC(CC(C3)C1)C2 (configuration not stated) | inactive

Row | SMILES | outcome
20 | Cc1ccc(Cl)cc1N1CCN(CC(=O)Nc2ccc(CN3CCCCC3)cc2)CC1 | inactive
21 | CC1=CC(C)(C)N2C(=O)C3(NCCc4c3[nH]c3ccccc43)c3cc(C)cc1c32 (configuration not stated) | inactive
22 | CCN1CCN(c2cc(C)c3cc(NC(=S)N4CC(C)CC(C)C4)ccc3n2)CC1 (configuration not stated) | inactive
23 | N#Cc1ncc(-c2ccc3c(c2)OCCOCCOCCOCCOCCO3)nc1C#N | inactive
24 | O=[N+]([O-])c1nn(-c2ccccc2)n(O)c1=NC1CCN(Cc2ccccc2)CC1 | inactive
25 | O=C(Nc1ccc2nc3n(c(=O)c2c1)CCCC3)c1cc([N+](=O)[O-])ccc1F | inactive
26 | CN1CCN(c2ccc(C(F)(F)F)cc2NC(=O)Nc2ccccc2)CC1 | inactive
27 | NS(=O)(=O)c1ccc(NC(=O)c2cc(-c3cc(Cl)ccc3O)n[nH]2)cc1 | inactive
28 | CCN(CC)CCCN1CC(O)=C(c2nc3ccccc3s2)C1=N | inactive
29 | CCN1CCN(CCCNC(=O)C2CCCN(c3nc4c(C)cc(C)cc4s3)C2)CC1 (configuration not stated) | inactive
30 | C=CCn1cc(C(=O)NCCOC)c(=O)c2cc(S(=O)(=O)N(CC)CC)ccc21 | inactive
31 | CCCC1=Nc2cc(C(=O)NCCN3CCCC3)ccc2Sc2ccccc21 | inactive
32 | COc1ccc(C2c3c(ncn(CCN4CCOCC4)c3=N)Oc3ccc4ccccc4c32)cc1 (configuration not stated) | inactive
33 | CN(C)CCNC(=O)c1cc2sc3ccccc3c2s1 | inactive
34 | O=C(c1cccc(S(=O)(=O)N2CCOCC2)c1)N1CCOCC1 | inactive
35 | CC1(C)CC(NC(=O)COc2cc3oc(=O)c4c(c3cc2Cl)CCC4)CC(C)(C)N1 | inactive
36 | COc1ccc(OCC(O)Cn2c(=N)n(Cc3ccccc3)c3ccccc32)cc1 (configuration not stated) | inactive
37 | O=C(Nc1ccc(F)cc1F)c1cc2ccccc2oc1=O | inactive
